Hits are enriched below; roughly 2.9% of the tested compounds scored in any of these assays.
SNCA expr inh – SNCA gene expression inhibition | AID 1671194 | 140,000 compounds, 0.17% hits | HEK-293 SNCA-luciferase knock-in, luminescence, 24 h | Potency, µM (series often up to 57.2 µM), usual class: inhibitors; note: nearly all actives have a fitted effect of over 45% in size
KDM5B inhibitor – blocks human KDM5B histone demethylase activity; Q9UGL1; KDM5B demethylase, FDH-coupled NADH fluorescence (FDH is formaldehyde dehydrogenase); Potency, µM (top dose mostly 57.7 µM), actives largely listed as inhibitors; 220,000 compounds, 2.6% hits; AID 1347165; note: nearly all actives have a fitted effect of over 70% in size
Target sequence (Q9UGL1 whole entry, looked up): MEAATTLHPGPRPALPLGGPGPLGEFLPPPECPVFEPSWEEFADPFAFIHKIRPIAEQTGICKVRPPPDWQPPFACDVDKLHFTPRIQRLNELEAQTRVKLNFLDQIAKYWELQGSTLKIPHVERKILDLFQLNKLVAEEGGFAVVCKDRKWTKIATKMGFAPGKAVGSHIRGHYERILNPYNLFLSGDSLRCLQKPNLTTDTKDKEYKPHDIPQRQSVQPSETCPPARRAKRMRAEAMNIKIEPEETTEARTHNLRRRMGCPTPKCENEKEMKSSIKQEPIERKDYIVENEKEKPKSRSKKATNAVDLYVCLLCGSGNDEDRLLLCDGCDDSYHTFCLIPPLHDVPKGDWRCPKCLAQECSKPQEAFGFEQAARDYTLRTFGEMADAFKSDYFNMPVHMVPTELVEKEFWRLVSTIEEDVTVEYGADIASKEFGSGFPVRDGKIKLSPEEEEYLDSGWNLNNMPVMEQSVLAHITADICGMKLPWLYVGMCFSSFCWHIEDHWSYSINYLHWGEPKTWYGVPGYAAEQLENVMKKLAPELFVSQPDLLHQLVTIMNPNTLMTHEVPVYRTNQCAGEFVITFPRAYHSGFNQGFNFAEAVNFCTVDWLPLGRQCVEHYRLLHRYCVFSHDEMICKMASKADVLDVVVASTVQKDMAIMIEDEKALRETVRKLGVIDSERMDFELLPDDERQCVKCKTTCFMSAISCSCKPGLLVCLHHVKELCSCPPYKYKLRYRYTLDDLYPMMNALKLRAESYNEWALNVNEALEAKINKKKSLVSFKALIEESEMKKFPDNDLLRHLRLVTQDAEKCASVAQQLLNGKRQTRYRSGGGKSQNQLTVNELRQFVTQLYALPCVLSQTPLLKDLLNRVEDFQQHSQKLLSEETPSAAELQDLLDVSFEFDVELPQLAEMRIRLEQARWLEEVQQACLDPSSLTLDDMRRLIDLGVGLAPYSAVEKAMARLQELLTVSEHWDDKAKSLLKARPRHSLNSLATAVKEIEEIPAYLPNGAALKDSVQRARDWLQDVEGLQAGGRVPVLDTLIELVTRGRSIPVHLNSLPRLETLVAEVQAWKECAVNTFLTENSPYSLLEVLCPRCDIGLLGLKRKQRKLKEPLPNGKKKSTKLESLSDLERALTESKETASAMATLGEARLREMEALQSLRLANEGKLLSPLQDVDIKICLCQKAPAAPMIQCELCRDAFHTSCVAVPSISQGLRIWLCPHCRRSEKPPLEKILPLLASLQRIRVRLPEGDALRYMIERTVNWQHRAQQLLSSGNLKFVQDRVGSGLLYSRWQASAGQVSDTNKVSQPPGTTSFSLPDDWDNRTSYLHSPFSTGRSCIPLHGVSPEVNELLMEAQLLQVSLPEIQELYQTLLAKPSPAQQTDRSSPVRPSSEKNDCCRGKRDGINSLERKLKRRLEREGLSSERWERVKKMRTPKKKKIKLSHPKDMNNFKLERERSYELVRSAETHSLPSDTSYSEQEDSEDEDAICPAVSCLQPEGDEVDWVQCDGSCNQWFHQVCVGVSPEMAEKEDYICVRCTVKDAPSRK
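Coupled FDH/NAD⁺ fluorescence readout. KDM5BΔAP 200 nM final; compound titration, 10 min RT preincubation; substrate mix 12.5 µM H3K4me3, 25 µM 2-OG, 50 µM Fe(II), 100 µM ascorbate, 0.25 mM NAD⁺, 0.25 U/mL FDH; ΔRFU over 30 min.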
SNCA viab count – reduces viability of HEK-293 SNCA reporter cells; HEK-293-SNCA-luc viability, GF-AFC fluorescence, 24 h; AID 1671193; 150,000 compounds, 0.12% hits; Potency, µM (top dose mostly 57.1 µM), hits mostly cytotoxic; note: nearly all actives have a fitted effect of over 30% in size
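HEK-293-SNCA-luc cells (1500/well) plated 24 h, then exposed 24 h to a dilution series; GF-AFC added 30 min at 37C, fluorescence 405/540 nm; normalised to medium-only and DMSO wells, Hill fit.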
IP6K1 inh – IP6K1 kinase inhibition; 140,000 compounds, 0.81% hits; Q92551; activity change, % (series mostly up to about 58 µM); IP6K1 kinase, ADP-Glo luminescence, 2 h; stronger effect = lower value; AID 1645851; in the data active = activity change below about -25%
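ADP-Glo luminescence measures ADP made by human IP6K1 during a 2 h RT reaction with ATP/IP6 (mix at 1.3 mM/130 uM); top library doses 57.5 and 19.1 uM final.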
Large screens that a line does not name were inactive; ! = not active in a repeat. Unless noted, calls come from the whole dose curve; as a rule, active = well fitted curve in the direction sought with a large enough effect; inconclusive = small, poorly fitted or top-dose-only effect, or another doubt; inactive = no such curve, though single readings can be large; an effect the other way counts as inactive or inconclusive.

c1ccc(CN2CCNc3cc(-c4ccoc4)ncc3C2)cc1	KDM5B inhibitor inconclusive
COc1ccc(-c2cccc(CCOc3cnc4c(ccn4CC(=O)O)c3)c2)c(F)c1	KDM5B inhibitor inconclusive
O=c1cc(CN2CCN(c3ccccc3)CC2)occ1OCc1ccccc1	none (no result: SNCA expr inh, SNCA viab count, IP6K1 inh)
CCOc1ccc(-n2nnc(C(=O)Nc3ccccc3CC)c2N)cc1	none (no result: SNCA expr inh, SNCA viab count, IP6K1 inh)
CCN(CC)c1cc(CCC(=O)NCCOC)ccn1	KDM5B inhibitor 17.8µM
CCCC(=O)N1Cc2ccccc2CC2(CCCCN2Cc2ccccn2)C1 (centres undefined)	SNCA expr inh inconclusive, KDM5B inhibitor inconclusive
CN1Cc2ccc(NCc3ccccc3)nc2C(C)(C(=O)NCc2cccnc2)C1 (centres undefined)	KDM5B inhibitor inconclusive
C#CCNC(=O)c1nc(-c2ccccc2)c2ccccn12	KDM5B inhibitor 32µM
c1cncc(-c2cc(-c3ccc4cn[nH]c4c3)cn3cncc23)c1	SNCA expr inh inconclusive, KDM5B inhibitor 35µM
COc1ccc(C2Cn3nnc(-c4noc(-c5ccccc5Cl)n4)c3CO2)cc1 (centres undefined)	none
O=C(Nn1cnnc1)c1ccccc1Br	none (no result: SNCA expr inh, SNCA viab count, IP6K1 inh)
O=C(Nc1ccccc1)N[C@H]1C[C@H]2C(=O)NC[C@@H](CCC(=O)N3CCN(c4ccccn4)CC3)N2C1	KDM5B inhibitor 25µM
O=C(c1ccco1)N1CC(Oc2ccccc2-c2nc(-c3ccccc3)no2)C1	KDM5B inhibitor inconclusive, SNCA viab count inconclusive
CCCCCNC(=O)c1cc(-c2ccc(OC)cc2)nc2c1cnn2C	none (no result: SNCA expr inh, KDM5B inhibitor, SNCA viab count)
Cc1c(-c2ccccc2F)[nH]c2ccc(CNC(=O)CN3CC(=O)NC3=O)cc12	KDM5B inhibitor 28.2µM
Clc1ccc(Cc2nc(-c3ccc(Br)o3)no2)cc1	none (no result: SNCA expr inh, SNCA viab count, IP6K1 inh)
CCOC(=O)CN1CCN(C(=O)CCc2cc3ccc(C)cc3[nH]c2=O)CC1	KDM5B inhibitor 25.1µM
CN(C)CC(=O)N1C[C@@H]2C[C@H](C1)c1ccc(-c3ccccc3CN3CCOCC3)c(=O)n1C2	KDM5B inhibitor 18µM
COc1ccc(-n2cc(-c3ccnc(NCCC4CCCN4C)n3)cn2)cc1 (centres undefined)	KDM5B inhibitor 28.2µM
CCc1ccc(N2CC(c3noc(-c4ccc5c(c4)OCO5)n3)CC2=O)cc1 (centres undefined)	KDM5B inhibitor 31.6µM
C=CCNC(=O)CC1COc2ccc(C(=O)NCCOC)cc2N1C (centres undefined)	KDM5B inhibitor 28.2µM
O=C(NCc1ccnc2[nH]ccc12)c1ccc(C(F)(F)F)cc1	KDM5B inhibitor 35µM!
O=C(CCC1CCN(S(=O)(=O)c2ccccc2)CC1)NCc1ccccc1	KDM5B inhibitor 22µM
COC(=O)CNC(=O)c1nc(-c2ccc([S+](C)(=O)[O-])cc2)c2cnccn12	KDM5B inhibitor 25.1µM
O=C(O)Cn1ccc2cc(OCCc3cccc(-c4ccc(F)cc4)c3)cnc21	KDM5B inhibitor 40µM
Cc1cccc(-n2nc(-c3c(C)nc4scc(CC(=O)NC(C)C)n4c3=O)cc2C)c1C	KDM5B inhibitor 25µM
c1csc(-c2ccnc(N[C@H]3CO[C@H]4[C@@H]3OC[C@@H]4NCC3CCCCC3)n2)c1	SNCA expr inh inconclusive, KDM5B inhibitor 40µM, SNCA viab count inconclusive
Cc1ccc(Nc2ncnc3c2nc2n3CCCC2)cc1F	none
COc1cccc(C(=O)NCCn2ccn3nc(-c4ccc(C)c(C)c4)cc3c2=O)c1OC	KDM5B inhibitor 35.5µM
CCN(C)C(=O)C(C)N1CCc2onc(C(c3ccccc3)c3ccccc3)c2C1 (centres undefined)	none
CN(C)C[C@@H]1CN(Cc2ccncc2)C[C@H]1NC(=O)c1ccc(Cl)cc1	KDM5B inhibitor 20µM, SNCA viab count inconclusive
CN1[C@@H](CCC(=O)N2CCN(c3ccccn3)CC2)CNC(=O)[C@@H]2[C@H]1CCN2Cc1ccc(O)cc1	KDM5B inhibitor 32µM
CCOc1ccc(NC(=O)c2ccc(NC(=O)c3ccc4ccccc4n3)cc2)cc1	none (no result: SNCA expr inh, SNCA viab count, IP6K1 inh)
COc1ncccc1-c1cccc(CCOc2cnc3c(ccn3CC(=O)O)c2)c1	KDM5B inhibitor 40µM
Cc1cn2nc(C(=O)NCc3ccc(C(C)C)cc3)cc2c(N2CCCC2)n1	KDM5B inhibitor 35µM
COCCNc1ccc(-c2noc([C@@H]3CCCN3Cc3ccccc3F)n2)cn1	KDM5B inhibitor inconclusive
Cc1noc(C)c1Cc1ccc(C(=O)N2CCC(OCCOc3ccccc3)CC2)o1	none (no result: KDM5B inhibitor)
CCNc1ncnc2sc3c(c12)CCN(C(=O)COC)C3	KDM5B inhibitor 35µM
Cc1nn(-c2ccccc2)c2c1C(C1CC1)N(C1CN(C(=O)C(C)(C)C)C1)C2=O (centres undefined)	none (no result: SNCA expr inh, KDM5B inhibitor, SNCA viab count)
COc1nc(-c2ccc(OC)c3ncccc23)ncc1F	KDM5B inhibitor 32µM
O=C(Nc1cnc(-c2cccc(Cl)c2)nc1)C1CCCO1 (centres undefined)	none
CCCN1CCc2[nH]cnc2C12CCN(C(=O)c1cnn3ccccc13)CC2	KDM5B inhibitor 25.1µM
C=CCNC(=O)c1ccc(-c2nnc3ccc(NC(=O)C4CCC4)cn23)cc1	KDM5B inhibitor 22µM
Cc1ccccc1-c1cccc(CCOc2cnc3c(ccn3CC(=O)O)c2)c1	KDM5B inhibitor 40µM
COc1cccc(NC(=O)c2ccc(-c3nnc4ccc(NC(=O)C5CCC5)cn34)cc2)c1	KDM5B inhibitor 25µM
COCC(=O)N[C@@H]1C[C@H](COC)[C@@H](O)[C@H]1O	none
O=C(NCc1cccs1)c1nc(-c2ccccc2)c2ccccn12	SNCA expr inh inconclusive, KDM5B inhibitor 11µM
O=C(Cc1ccccc1Cl)NCc1nnc2ccc(-c3ccccc3)nn12	KDM5B inhibitor 11.2µM
Cn1ncc2c(C(=O)NC3CC3)cc(-c3cccc(F)c3)nc21	none (no result: SNCA expr inh, KDM5B inhibitor, SNCA viab count)
CNS(=O)(=O)c1ccc(Oc2ccc3ccc(=O)oc3c2)c([N+](=O)[O-])c1	none (no result: SNCA expr inh, SNCA viab count, IP6K1 inh)
Cc1ccc(-c2cc(N3CCC(CNC(=O)c4ccc[nH]4)CC3)n[nH]2)cc1	KDM5B inhibitor inconclusive
CC1=C[C@@H](CNCc2ccncc2)[C@H](C(C)C)C[C@H]1Cc1nnc(-c2ccccc2F)o1	SNCA expr inh inconclusive, SNCA viab count inconclusive
Cc1cn2nc(C(=O)NCc3ccc(F)cc3)cc2c(N2CCSCC2)n1	KDM5B inhibitor inconclusive
Cc1cc(NC(=O)c2cc(-c3ccc[nH]3)n[nH]2)ccc1F	none
C[C@H](NCc1ccc2c(c1)nc(NC(=O)c1ccc(-c3cn[nH]c3)s1)n2CCc1ccccc1)C(C)(C)C	SNCA expr inh 6.81µM, SNCA viab count inconclusive (no result: KDM5B inhibitor, IP6K1 inh)
c1cnc2nc(C3CCNC3)[nH]c2c1 (centres undefined)	KDM5B inhibitor inconclusive
O=C1CC(c2ccccc2)N(C(=O)C2CC2)CCCN(C(=O)c2ccc3cc[nH]c3c2)CCN1 (centres undefined)	KDM5B inhibitor 28µM
O=C(O)CCn1ncc2cc(OCC3CCN(c4ncccn4)CC3)ccc21	KDM5B inhibitor inconclusive

Compound activity as filed in PubChem.
